# Measured values: the supplement of paper PMC7156485
# Experiments:
# Conditions in all cases: concentration: 10 µM; 24 h
# [1] = system: HCC1569; assay: cell number relative to DMSO (% of DMSO); higher = more cells (less growth inhibition / toxicity)
# Method in brief: (§1)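 H1.0 nuclear intensity or cell number is stated as percent of the plate control, based on the median of replicates, and HCC1569 values were smoothed for positional effects. These came from HCC1569 and TDF cells treated with compounds at 10 µM for 24 h at 37 °C in triplicate, then fixed in 3.7% formaldehyde and stained with a rabbit anti-H1.0 antibody, an AlexaFluor 647 secondary and DAPI.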
# [2] = system: TDF; assay: as above
# Method in brief: as §1
# [3] = system: TDF; assay: H1.0 immunofluorescence intensity relative to DMSO (% of DMSO); higher = stronger H1.0 induction, active = 120 or more
# Method in brief: as §1
# [4] = system: HCC1569; assay: H1.0 immunofluorescence intensity relative to DMSO (% of DMSO); higher = stronger H1.0 induction, active = 140 or more
# Method in brief: as §1
# 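Throughout, for H1.0 immunofluorescence intensity relative to DMSO: TDF is a line of transformed human dermal fibroblasts of mesenchymal origin.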
# 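Throughout, for cell number relative to DMSO: TDF denotes transformed human dermal fibroblasts of mesenchymal origin.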
SMILES,cell number [1],cell number [2],H1.0 immunofluorescence intensity [3],H1.0 immunofluorescence intensity [4]
NC1CCN(c2nc3c(cc2F)c(=O)c(C(=O)O)cn3-c2ccc(F)cc2F)C1 (stereo unspecified) [Tosufloxacin],106,102,105 (inactive),104 (inactive)
CCN(CC)CCNC(=O)c1ccc(N)cc1.Cl [Procainamide hydrochloride],98.7,110,88.6 (inactive),99.1 (inactive)
COc1ccc(S(=O)(=O)Nc2nc(-c3cccc([N+](=O)[O-])c3)c(CN3CCCCC3)s2)cc1OC,101,98.9,89.5 (inactive),110 (inactive)
"CCCCCC=CCC(O)C=CC=CC=CC(O)CCCC(=O)O [5(S),12(S)-DIHETE all trans]",101,106,93.5 (inactive),95 (inactive)
Cc1ccc(NC2=CC(=O)c3sc(C)nc3C2=O)cc1 [Cdk4 Inhibitor III],26.6,12,132 (active),105 (inactive)
Cl.NCc1c[nH]c(=S)n1[C@H]1CCc2c(F)cc(F)cc2C1,99.6,110,95.9 (inactive),111 (inactive)
O=C(O)c1ccccc1Nc1cccc(OCc2ccc3ccccc3n2)c1,104,97.2,91.5 (inactive),106 (inactive)
CCCCS(=N)(=O)CCC(N)C(=O)O [L-Buthionine-sulfoximine],102,96.6,97.4 (inactive),95.6 (inactive)
C=CCN1CCc2cc(O)c(O)cc2C(c2ccccc2)C1 (racemic),101,108,90.9 (inactive),101 (inactive)
CCC1OC(=O)C(C)C(OC2CC(C)(OC)C(O)C(C)O2)C(C)C(OC2OC(C)CC(N(C)C)C2O)C(C)(OC)CC(C)C(=O)C(C)C(O)C1(C)O (stereo unspecified) [Clarithromycin],98.4,93,94.3 (inactive),94.6 (inactive)
NC(Cc1cccc(-c2ccccc2CP(=O)(O)O)c1)C(=O)O (stereo not drawn) [Phenylbenzene-omega-phosphono-alpha-amino acid],99.4,104,89.5 (inactive),105 (inactive)
"CC(=O)OC1C(C)OC(Oc2c(-c3ccc(O)cc3)oc3cc(O)cc(O)c3c2=O)C(O)C1OC(C)=O (stereo unspecified) [RSK Inhibitor, SL0101]",97.7,92.8,102 (inactive),107 (inactive)
C=C(C)C1CC=C(C(=O)O)CC1 (stereo unspecified) [Perillic acid],102,98.7,96.4 (inactive),92.9 (inactive)
O=C(O)C1=CC(=C(c2ccc(O)c(C(=O)O)c2)c2ccc(O)c(C(=O)O)c2)C=CC1=O [Aurintricarboxylic acid],102,113,89.4 (inactive),85.8 (inactive)
CC(C)c1cccc(O)c(=O)c1 [Hinokitiol],83.8,83,89.5 (inactive),94.8 (inactive)
CCCSc1ccc2nc(NC(=O)OC)[nH]c2c1 [Albendazole],61.4,9.62,149 (active),176 (active)
Cc1ccc(C(=O)Nc2ccc(S(=O)(=O)[O-])c3cc(S(=O)(=O)[O-])cc(S(=O)(=O)[O-])c23)cc1NC(=O)c1cccc(NC(=O)Nc2cccc(C(=O)Nc3cc(C(=O)Nc4ccc(S(=O)(=O)[O-])c5cc(S(=O)(=O)[O-])cc(S(=O)(=O)[O-])c45)ccc3C)c2)c1 [Suramin],94.4,86.9,96.7 (inactive),107 (inactive)
"O=C1CCCC(=O)C1C(=O)c1ccc(C(F)(F)F)cc1[N+](=O)[O-] [2-[2-nitro-4-(trifluoromethyl)benzoyl]-1,3-cyclohexanedione]",96.1,104,99.8 (inactive),101 (inactive)
"CCCCCC=CCC=CCCCCCCCCCCCC(=O)O [13(Z),16(Z)-Docosadienoic acid]",100,109,104 (inactive),89.9 (inactive)
